The values that follow come from PubChem BioAssay (NCATS).

SMILES strings stand for the structures. Values without a mark were called inactive. Results filed as inconclusive are left out. Activity calls are given as the source filed them. Unless noted, calls follow the shape of the dose curve; as a rule, active = well fitted curve in the direction sought with a large enough effect; inconclusive = small, poorly fitted or top-dose-only effect, or another doubt; inactive = no such curve, though single readings can be large; an effect the other way counts as inactive or inconclusive.

Test [1] concerns the target Lysosomal acid glucosylceramidase (Homo sapiens) (UniProt P04062). Description: Glucocerebrosidase-p2 (AID 348; in the data active = potency below about 10 µM; also: potency is read from the fitted curve at half-maximal effect). The settings on record: purified GBA, blue fluorogenic substrate, 40 min. The method in brief: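 Normal human glucocerebrosidase (0.2 nM) with blue fluorogenic substrate (80 uM final) in citrate/phosphate pH 5.9 with 10mM sodium taurocholate, 0.01% tween-20; 40 min RT, NaOH/glycine stop; fluorescence Ex 365/Em 440; AC50 from a titration from 0.6 nM upwards.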

Test [2] in a line: AP1 Signaling Pathway (AID 357; active = well fitted curve in either direction with a large enough effect, not every such curve was filed as active;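 also: ME-180 reporter cells stimulated with EGF at its EC50 level; % is scaled to controls: 0 for no effect and ±100 for the full control effect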). The settings on record: ME-180 AP-1-bla reporter, EGF-induced, beta-lactamase ratio, 5 h; at 7.69 µM (top of the series) unless noted. The essentials: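 Modulation of EGF-driven AP-1 transcription was assessed with a beta-lactamase reporter in ME-180 cells. Compound and EC50 EGF were co-incubated 5 hours at 37 °C before 2.5-hour CCF4 loading at room temperature and dual-emission reading.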

Test [3] is described as follows: Stat Signaling Pathway (AID 446; active = well fitted curve in either direction with a large enough effect, not every such curve was filed as active;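 also: ME-180 cervical cancer cells given 40 pM IL-6 alongside compound; SIE-controlled beta-lactamase reporter measured as 460/530 nm FRET emission ratio; % is scaled to controls: 0 for no effect and ±100 for the full control effect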). The settings on record: ME-180 SIE beta-lactamase reporter, IL-6 stimulated, 5 h; at 7.69 µM (top of the series) unless noted. The essentials:
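FRET read-out (405 nm excitation, 460/530 nm emission) of a beta-lactamase reporter under a STAT-inducible element in ME-180 cervical carcinoma cells. Cells with compound receive 40 pM IL-6 for 5 h. Values are normalised to AC90 stimulation and AC90 JAK-inhibitor controls.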

For test [4], the target named is Glucocorticoid receptor (Homo sapiens) (UniProt P04150). The experiment in a line: GR-GFP Redistribution (AID 450;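 active = compounds whose dose series gives a full or clear partial fitted curve of increased nuclear translocation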; also: potency is read from the fitted curve at half-maximal effect). As to conditions: U2OS GR-GFP nuclear translocation, laser cytometry, 2 h.
Test [5] shares this target. Description: GR-EFC Redistribution (AID 451; calls by dose curve; also: potency is read from the fitted curve at half-maximal effect). As to conditions: CHO-K1 GR-EFC translocation, beta-gal luminescence, 2 h. The method in brief:
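CHO-K1 cells expressing nuclear EA and GR-ED fragments of b-gal; compounds titrated up to 46 uM final, 2 h at 37 C. GR nuclear translocation read as complemented b-gal luminescence after 1 h RT detection.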

In test [6] the target is Mitogen-activated protein kinase 10 (Mus musculus) (UniProt Q61831). Description: JNK3 AlphaScreen Assay (AID 530; active = well fitted curve in either direction with a large enough effect, not every such curve was filed as active;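 also: kinase came from lysate of stimulated human HepG2 cells; signal reports phosphorylation of biotinylated GST-cJun 1-79 at Ser73 with 10 µM ATP; % is scaled to controls: 0 for no effect and ±100 for the full control effect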). As to conditions: JNK3 lysate, c-Jun phosphorylation; series mostly up to 57.1 µM. The essentials: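 Activity was read by AlphaScreen after JNK3-containing HepG2 lysate (cytokine pre-activated) phosphorylated biotinylated GST-cJun with 10 uM ATP at room temperature. Phospho-Ser73 cJun antibody with Protein-A acceptor beads provided detection.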
In general terms: Bead proximity is the source of the signal in Alpha formats.

The target of test [7] is 3',5'-cyclic-AMP phosphodiesterase 4B (Homo sapiens) (UniProt Q07343). Description: qHTS Assay for Inhibitors of PDE-IV (AID 607; active = well fitted activation curve with a large enough effect in the main read-out, with a control signal flat, not every such curve was filed as active; also: % of control where 0% means no effect). As to conditions: HEK293 ACTOne CNG channel cells, membrane potential fluorescence; series mostly up to 22.9 µM. The essentials: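 Cell-based read-out of cAMP via a modified cyclic nucleotide-gated channel and membrane potential dye (535/590 nm) in HEK293 cells expressing PDE4 endogenously. Compounds tested up to 22.9 uM final; 100 uM RO 20-1724 reference.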
In general terms: qHTS replaces the single test concentration by a dilution series.

Test [8] addresses Cytochrome P450 3A4 (Homo sapiens) (UniProt P08684). The experiment in a line: qHTS Assay for Activators of Cytochrome P450 3A4 (AID 885). Also: nearly all actives have a fitted effect of over 65% in size. The settings on record: recombinant CYP3A4, Luciferin-PPXE luminescence, 60 min; series mostly up to 57.1 µM. The method in brief: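 Luminescent readout of luciferin formed from 25 uM Luciferin-PPXE (KM level) by 20 nM CYP3A4 in 200 mM KPO4, with 60 min NADPH-driven reaction at room temperature after 10 min compound exposure. Ketoconazole (57 uM) defined 100% inhibition.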

Test [9] has as its target Dual specificity protein kinase CLK4 (Homo sapiens) (UniProt Q9HAZ1). Description: qHTS Assay for Inhibitors of CDC-like Kinase 4 (Kinase-Glo Assay) (AID 1770). Also: nearly all actives have a fitted effect of over 65% in size. Also: potency is read from the fitted curve at half-maximal effect. The settings on record: recombinant Clk4, Kinase-Glo ATP depletion luminescence; series mostly up to 66.7 µM. The essentials:
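Recombinant human Clk4 (25 nM) phosphorylated RS repeat peptide (100 uM) with 1 uM ATP in Tris pH 7.5/MgCl2/EGTA/DTT/Triton buffer for 4.5 h at room temperature. Residual ATP was quantified by Kinase-Glo luciferase luminescence.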

The target is the same in test [10]. The experiment in a line: qHTS Assay for Inhibitors of CDC-like Kinase 4 (ADP-Glo Assay) (AID 1771). Also: nearly all actives have a fitted effect of over 70% in size. Also: potency is read from the fitted curve at half-maximal effect. As to conditions: recombinant CLK4, ADP-Glo luminescence; series mostly up to 80 µM. The method in brief: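 Compounds are pin-transferred onto substrate mix (100 uM RS peptide, 1 uM ATP), then 25 nM Clk4 is added. After 1 hr at room temperature, ADP-Glo reagent runs 45 min, detection reagent 30 min, then luminescence is read.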

Test [11] shares this target. Description: qHTS Assay for Inhibitors of CDC-like Kinase 4 (ADP-FP Assay) (AID 1795). Also: nearly all actives have a fitted effect of over 60% in size. Also: potency is read from the fitted curve at half-maximal effect. As to conditions: Transcreener ADP fluorescence polarization; series mostly up to 50 µM. The method in brief:
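Recombinant human Clk4 (6.25 nM) phosphorylated RS repeat peptide (100 uM) with 1 uM ATP in Tris pH 7.5/MgCl2/EGTA/DTT/Triton buffer for one hour. ADP was quantified by Transcreener competitive fluorescence polarization against an ADP calibration curve.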

The target in test [12] is Ubiquitin carboxyl-terminal hydrolase 1 (Homo sapiens) (UniProt O94782). The experiment in a line: Inhibitors of USP1/UAF1: Pilot qHTS (AID 504865).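 Also: rhodamine fluorescence freed from ubiquitin-rhodamine substrate followed over time; top concentration of the series differs between compounds; % is scaled to controls: 0 for no effect and ±100 for the full control effect; nearly all actives have a fitted effect of over 35% in size.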 As to conditions: purified USP1/UAF1, Ub-rhodamine cleavage fluorescence; series mostly up to 54.9 µM. The method in brief: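 USP1/UAF1 complex (1nM) preincubated with compound 15 min at room temperature, then Ub-Rho substrate (150nM final) added. Fluorescence read kinetically at 480/540 nm, 6 reads every 60 seconds. Buffer: 50mM HEPES pH 7.8, 0.5mM EDTA, 0.1 mg/ml BSA, 1mM TCEP, 0.01% Tween-20.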

Test [13] is described as follows: Primary qHTS for small molecule stabilizers of the endoplasmic reticulum resident proteome: Secreted ER Calcium Modulated Protein (SERCaMP) assay (AID 1508630). Also: % is scaled to controls: 0 for no effect and ±100 for the full control effect. As to conditions: SH-SY5Y GLuc-SERCaMP (Gaussia luciferase released on ER calcium loss) secretion, thapsigargin, luminescence; series mostly up to 38.4 µM. The essentials:
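The SH-SY5Y reporter protocol was run at 3 concentrations up to 38.3 uM (primary) or 11 concentrations (follow-up): 16 h compound, 100 nM thapsigargin for 4 h, then extracellular luciferase luminescence.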

A short description of test [14]: NFAT Signaling Pathway (AID 444; active = well fitted curve in either direction with a large enough effect, not every such curve was filed as active). As to conditions: Jurkat NFAT-bla M1, carbachol, beta-lactamase ratio, 5 h; at 7.69 µM (top of the series) unless noted. The essentials: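 Jurkat cells with NFAT-driven β-lactamase reporter and co-expressed M1 receptor, stimulated with carbachol (final 1 uM, ~EC50), compound titration, 5 h at 37 °C. CCF4 loaded 1 h at RT; 460/530 nm ratio gave %activity and AC50.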

Test [15] can be described thus: qHTS Assay for Identification of Small Molecule Agonists for Hypoxia Response Element Signaling Pathway (AID 914; active = well fitted activation curve with a large enough effect in the signal ratio, with a control signal flat, not every such curve was filed as active; the % refers to the signal ratio; also: potency is read from the fitted curve at half-maximal effect). As to conditions: ME-180 (cervical carcinoma) HRE-bla reporter, beta-lactamase ratio, CoCl2, 17 h; activation: hits give high values. The essentials:
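In Opti-MEM containing 0.5% dialyzed FBS and 10 mM HEPES, ME-180 HRE-bla cells received a compound titration and EC50 CoCl2. They were incubated 17 hours, then CCF4-loaded 2.5 hours at room temperature before ratio reading.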

In test [16] the target is Cytochrome P450 1A2 (Homo sapiens) (UniProt P05177). Description: p450-cyp1a2 (AID 410; calls by dose curve; also: potency is read from the fitted curve at half-maximal effect). The settings on record: recombinant CYP1A2, luciferin-ME demethylation, luminescence; series mostly up to 57 µM. The essentials: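 O-Demethylation of luciferin 6' methyl ether by human CYP1A2 is monitored as luciferase luminescence. Substrate sits at Km (100uM); enzyme is 20nM. Values are scaled to 57 uM furafylline as maximal inhibition.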

Test [17] deals with Cytochrome P450 3A4 (Homo sapiens) (UniProt P08684). The experiment in a line: qHTS Assay for Inhibitors and Substrates of Cytochrome P450 3A4 (AID 884). Also: potency is read from the fitted curve at half-maximal effect; nearly all actives have a fitted effect of over 50% in size. As to conditions: recombinant CYP3A4, Luciferin-PPXE luminescence; series mostly up to 57.1 µM. The method in brief: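 Luminescent readout of luciferin produced by CYP3A4 (20 nM) dealkylation of Luciferin-PPXE, 25 uM (its KM). NADPH-driven reaction ran 60 min at RT after 10 min compound preincubation; data scaled to 57 uM ketoconazole as 100% inhibition.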

In test [18] the target is Cytochrome P450 2D6 (Homo sapiens) (UniProt P10635). The experiment in a line: qHTS Assay for Inhibitors and Substrates of Cytochrome P450 2D6 (AID 891). Also: potency is read from the fitted curve at half-maximal effect; nearly all actives have a fitted effect of over 60% in size. As to conditions: recombinant CYP2D6, luciferin-ME EGE luminescence; series mostly up to 57.1 µM. The essentials:
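Luminescent read-out of luciferin formed by 5 nM human CYP2D6 demethylating 30 uM Luciferin-ME EGE (Km level) over 60 min at room temperature after NADPH regeneration addition. Data normalized to full inhibition by 1.43 uM quinidine.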

Test [19] addresses Cytochrome P450 2C19 (Homo sapiens) (UniProt P33261). Description: qHTS Assay for Inhibitors and Substrates of Cytochrome P450 2C19 (AID 899). Also: potency is read from the fitted curve at half-maximal effect; nearly all actives have a fitted effect of over 60% in size. As to conditions: recombinant CYP2C19, luciferin-H EGE luminescence; series mostly up to 57.1 µM. The essentials:
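5 nM human CYP2C19 with 10uM Luciferin-H EGE (at KM) in 50mM KPO4, compound preincubated 10 min at 37C, then NADPH regeneration for 60 min at 37C. Luciferin read by luminescence after detection reagent; normalized to 57uM ketoconazole as full inhibition.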

Sequence of Lysosomal acid glucosylceramidase (Homo sapiens) (P04062 whole entry, looked up): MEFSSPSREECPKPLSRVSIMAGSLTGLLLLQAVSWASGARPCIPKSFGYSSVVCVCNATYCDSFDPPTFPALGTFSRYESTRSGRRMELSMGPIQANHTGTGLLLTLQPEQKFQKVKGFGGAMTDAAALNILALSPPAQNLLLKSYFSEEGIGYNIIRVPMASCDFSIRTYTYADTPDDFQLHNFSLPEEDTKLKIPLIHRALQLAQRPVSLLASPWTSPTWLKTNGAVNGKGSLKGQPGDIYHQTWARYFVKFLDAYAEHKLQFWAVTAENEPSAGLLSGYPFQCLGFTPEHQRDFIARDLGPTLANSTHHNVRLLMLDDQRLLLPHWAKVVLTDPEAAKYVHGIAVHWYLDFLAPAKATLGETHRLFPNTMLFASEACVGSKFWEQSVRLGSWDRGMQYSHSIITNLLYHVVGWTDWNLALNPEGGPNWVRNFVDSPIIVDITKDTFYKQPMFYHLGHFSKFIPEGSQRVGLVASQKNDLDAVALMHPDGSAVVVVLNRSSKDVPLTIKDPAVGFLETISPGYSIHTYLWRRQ
Sequence of Dual specificity protein kinase CLK4 (Homo sapiens) (Q9HAZ1 whole entry, looked up): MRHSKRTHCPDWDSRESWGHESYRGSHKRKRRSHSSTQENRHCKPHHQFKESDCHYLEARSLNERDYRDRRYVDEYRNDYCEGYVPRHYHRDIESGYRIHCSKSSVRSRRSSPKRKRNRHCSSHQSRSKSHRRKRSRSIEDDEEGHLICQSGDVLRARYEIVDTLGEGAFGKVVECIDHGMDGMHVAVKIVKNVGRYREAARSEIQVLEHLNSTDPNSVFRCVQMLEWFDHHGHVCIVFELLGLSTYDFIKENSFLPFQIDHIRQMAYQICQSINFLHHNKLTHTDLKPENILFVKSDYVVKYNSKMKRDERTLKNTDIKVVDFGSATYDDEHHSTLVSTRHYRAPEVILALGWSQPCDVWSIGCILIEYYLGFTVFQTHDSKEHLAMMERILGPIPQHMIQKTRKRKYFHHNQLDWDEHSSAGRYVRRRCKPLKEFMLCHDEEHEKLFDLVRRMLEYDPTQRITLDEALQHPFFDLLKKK
Sequence of Glucocorticoid receptor (Homo sapiens) (P04150 whole entry, looked up): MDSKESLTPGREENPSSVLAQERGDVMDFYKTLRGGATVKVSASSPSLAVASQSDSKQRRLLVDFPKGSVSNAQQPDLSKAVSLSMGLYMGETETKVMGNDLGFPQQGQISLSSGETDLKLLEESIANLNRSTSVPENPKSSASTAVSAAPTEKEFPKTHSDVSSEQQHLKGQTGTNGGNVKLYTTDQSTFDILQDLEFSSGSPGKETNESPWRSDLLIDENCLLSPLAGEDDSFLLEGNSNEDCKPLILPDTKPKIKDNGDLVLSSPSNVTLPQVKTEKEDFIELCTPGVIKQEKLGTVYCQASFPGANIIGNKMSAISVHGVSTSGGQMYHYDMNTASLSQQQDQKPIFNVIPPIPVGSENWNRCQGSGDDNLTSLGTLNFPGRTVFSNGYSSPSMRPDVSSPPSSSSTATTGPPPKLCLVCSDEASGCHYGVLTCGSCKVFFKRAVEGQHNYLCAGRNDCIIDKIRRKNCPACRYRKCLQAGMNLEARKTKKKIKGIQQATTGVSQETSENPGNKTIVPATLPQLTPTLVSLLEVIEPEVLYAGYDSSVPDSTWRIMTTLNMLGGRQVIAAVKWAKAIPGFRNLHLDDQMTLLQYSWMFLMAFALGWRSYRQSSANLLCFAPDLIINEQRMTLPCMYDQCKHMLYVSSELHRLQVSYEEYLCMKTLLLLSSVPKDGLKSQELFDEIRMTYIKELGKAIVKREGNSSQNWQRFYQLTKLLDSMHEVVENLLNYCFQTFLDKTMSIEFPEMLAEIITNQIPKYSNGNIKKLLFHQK
Sequence of Cytochrome P450 3A4 (Homo sapiens) (P08684 whole entry, looked up): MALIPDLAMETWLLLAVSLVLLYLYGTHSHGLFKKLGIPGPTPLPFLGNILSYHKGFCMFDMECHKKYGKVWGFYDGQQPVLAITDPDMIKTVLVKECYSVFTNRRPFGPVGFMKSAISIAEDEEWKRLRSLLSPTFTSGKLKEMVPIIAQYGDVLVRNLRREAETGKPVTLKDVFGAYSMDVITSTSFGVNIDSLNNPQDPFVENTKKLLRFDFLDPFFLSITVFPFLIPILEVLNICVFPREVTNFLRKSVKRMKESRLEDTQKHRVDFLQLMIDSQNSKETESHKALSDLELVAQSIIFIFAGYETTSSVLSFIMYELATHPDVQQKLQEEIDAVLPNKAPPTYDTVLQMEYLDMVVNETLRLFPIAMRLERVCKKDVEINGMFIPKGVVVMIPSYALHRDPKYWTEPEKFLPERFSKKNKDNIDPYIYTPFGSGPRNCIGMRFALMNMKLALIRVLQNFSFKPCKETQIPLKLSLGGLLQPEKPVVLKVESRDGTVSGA
Sequence of Ubiquitin carboxyl-terminal hydrolase 1 (Homo sapiens) (O94782 whole entry, looked up): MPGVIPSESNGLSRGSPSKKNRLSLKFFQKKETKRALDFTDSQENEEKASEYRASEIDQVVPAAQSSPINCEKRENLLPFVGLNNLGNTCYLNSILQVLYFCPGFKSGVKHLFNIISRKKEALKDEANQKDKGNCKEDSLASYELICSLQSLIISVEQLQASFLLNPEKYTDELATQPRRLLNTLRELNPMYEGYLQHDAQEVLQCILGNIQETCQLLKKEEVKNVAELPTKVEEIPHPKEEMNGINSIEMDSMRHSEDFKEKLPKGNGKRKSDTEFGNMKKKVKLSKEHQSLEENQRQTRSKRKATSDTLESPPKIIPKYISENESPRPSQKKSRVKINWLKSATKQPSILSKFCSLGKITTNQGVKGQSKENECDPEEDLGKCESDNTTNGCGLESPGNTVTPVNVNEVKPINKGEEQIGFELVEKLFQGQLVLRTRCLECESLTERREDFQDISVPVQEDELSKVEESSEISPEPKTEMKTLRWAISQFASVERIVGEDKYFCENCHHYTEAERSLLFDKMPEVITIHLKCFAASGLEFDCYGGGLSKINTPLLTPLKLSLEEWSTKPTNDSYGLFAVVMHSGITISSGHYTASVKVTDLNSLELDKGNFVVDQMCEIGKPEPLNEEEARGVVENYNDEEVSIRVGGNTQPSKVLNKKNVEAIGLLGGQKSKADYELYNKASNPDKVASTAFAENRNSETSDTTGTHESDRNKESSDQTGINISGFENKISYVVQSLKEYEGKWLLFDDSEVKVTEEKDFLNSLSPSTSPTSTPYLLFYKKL
Sequence of 3',5'-cyclic-AMP phosphodiesterase 4B (Homo sapiens) (Q07343 whole entry, looked up): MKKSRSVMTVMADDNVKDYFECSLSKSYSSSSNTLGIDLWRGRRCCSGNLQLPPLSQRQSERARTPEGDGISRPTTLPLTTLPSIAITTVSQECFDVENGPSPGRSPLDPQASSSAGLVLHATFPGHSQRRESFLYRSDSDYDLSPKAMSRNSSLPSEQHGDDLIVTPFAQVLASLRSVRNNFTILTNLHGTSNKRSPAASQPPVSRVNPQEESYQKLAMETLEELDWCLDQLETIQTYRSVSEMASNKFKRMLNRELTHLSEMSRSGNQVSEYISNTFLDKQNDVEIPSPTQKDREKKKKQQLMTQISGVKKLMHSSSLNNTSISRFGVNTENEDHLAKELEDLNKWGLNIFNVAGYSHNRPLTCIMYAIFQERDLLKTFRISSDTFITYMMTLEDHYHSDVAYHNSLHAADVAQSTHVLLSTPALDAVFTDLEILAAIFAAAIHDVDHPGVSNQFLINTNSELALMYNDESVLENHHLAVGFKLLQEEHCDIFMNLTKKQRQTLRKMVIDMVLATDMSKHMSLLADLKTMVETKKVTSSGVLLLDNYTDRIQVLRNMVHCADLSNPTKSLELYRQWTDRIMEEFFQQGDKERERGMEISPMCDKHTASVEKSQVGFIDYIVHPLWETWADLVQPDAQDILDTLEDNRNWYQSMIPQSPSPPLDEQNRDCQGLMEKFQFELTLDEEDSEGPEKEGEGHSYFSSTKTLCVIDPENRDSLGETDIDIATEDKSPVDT
Sequence of Cytochrome P450 1A2 (Homo sapiens) (P05177 whole entry, looked up): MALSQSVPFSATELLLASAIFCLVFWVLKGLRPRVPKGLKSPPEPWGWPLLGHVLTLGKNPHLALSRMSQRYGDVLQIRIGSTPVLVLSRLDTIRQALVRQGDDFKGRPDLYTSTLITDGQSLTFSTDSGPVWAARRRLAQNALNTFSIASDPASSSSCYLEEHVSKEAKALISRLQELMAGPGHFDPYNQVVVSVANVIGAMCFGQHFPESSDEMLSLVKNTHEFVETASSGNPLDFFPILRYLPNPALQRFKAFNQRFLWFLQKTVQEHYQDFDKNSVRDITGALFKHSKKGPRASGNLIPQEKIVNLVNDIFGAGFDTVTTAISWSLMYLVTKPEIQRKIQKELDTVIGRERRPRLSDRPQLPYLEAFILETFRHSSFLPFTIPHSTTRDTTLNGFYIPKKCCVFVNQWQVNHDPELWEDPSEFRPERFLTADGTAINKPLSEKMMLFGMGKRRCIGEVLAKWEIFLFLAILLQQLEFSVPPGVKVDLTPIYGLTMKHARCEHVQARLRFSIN
Sequence of Cytochrome P450 2C19 (Homo sapiens) (P33261 whole entry, looked up): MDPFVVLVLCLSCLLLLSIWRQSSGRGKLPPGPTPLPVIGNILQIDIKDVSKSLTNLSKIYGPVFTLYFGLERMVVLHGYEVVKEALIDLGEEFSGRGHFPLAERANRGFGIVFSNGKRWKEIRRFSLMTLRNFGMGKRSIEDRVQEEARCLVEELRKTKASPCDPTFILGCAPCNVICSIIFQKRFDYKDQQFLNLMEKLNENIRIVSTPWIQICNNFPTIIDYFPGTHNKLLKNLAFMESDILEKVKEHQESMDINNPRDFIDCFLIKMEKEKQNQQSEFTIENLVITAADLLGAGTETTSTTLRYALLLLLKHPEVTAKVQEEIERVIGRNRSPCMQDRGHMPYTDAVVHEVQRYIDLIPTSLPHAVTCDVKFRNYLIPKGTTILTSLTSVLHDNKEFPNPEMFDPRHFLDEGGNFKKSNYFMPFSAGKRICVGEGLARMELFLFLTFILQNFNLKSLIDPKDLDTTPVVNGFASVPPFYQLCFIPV

As to `CN(C)c1ncnc2ccc(-c3cccc(C#N)c3)cc12`, the Potency in [1] was over 11.4 µM; in [4], over 46 µM; in [5], over 46 µM; in [9] it was 14.1 µM (active); in test [10], 15.8 µM (active). For the same molecule, the activity change, negative = inhibition in test [2] is -26.8%. The activity, negative = inhibition in [3] was 21.1%. Also, the Potency result in test [6], in test [7], in test [8], in test [11] and in [12] was “inactive” throughout. The outcome in test [13] was inactive.

For the molecule `CCNc1ncc2nc(-c3cc(F)cc(F)c3)c(=O)n(C3CC3)c2n1`, in test [1], the Potency was over 11.4 µM. Further, the activity change, negative = inhibition in test [2] is 29.9%; in [14] it was 23.3%. In addition, in test [3], the activity, negative = inhibition was 28.9%. Besides, the Potency entry in test [6], in [7], in test [9], in [10], in test [11] and in test [12] was “inactive” in each case. In addition, in [13], the result was inactive.

As to `CCNc1ncc2nc(-c3ccc(F)cc3)c(=O)n(CCc3ccccc3)c2n1`, the Potency in [1] is over 11.4 µM; in test [4], over 9.22 µM; in [5], over 46 µM; in [15], 0.398 µM (active). The results for the activity change, negative = inhibition in [2] and in test [14] were 12.6% and -12.8%, respectively. The Potency result in test [6], in test [9], in test [10], in test [11] and in [12] was “inactive” in each case. In addition, the outcome in test [13] was inactive.

For `c1cn(-c2ccnc(-c3ccc4c(c3)OCO4)n2)cn1`, the Potency in test [1] was over 11.4 µM; in test [16], 0.0251 µM (active); in test [4], over 46 µM; in test [5], over 46 µM; in [17] it was 0.631 µM (active); in test [18], 3.16 µM (active). In addition, the Potency in test [9] was 2.51 µM (active); in test [10], 2.24 µM (active); in test [11], 3.98 µM (active). Further, the activity change, negative = inhibition in [14] was 17.8%. For the same molecule, in [3], the activity, negative = inhibition was 5.91%. For the same molecule, the Potency result in test [6], in test [7], in [8] and in [12] was “inactive” in each case. Further, in [13], the result was inactive.

As for `O=c1c(CCc2ccccc2)nc2cncnc2n1Cc1ccccc1Cl`, the Potency is over 11.4 µM in test [1]; 12.6 µM (active) in test [16]; over 46 µM in test [4]; over 46 µM in [5]; 5.01 µM (active) in test [19]. In addition, the activity change, negative = inhibition in test [14] is -6.53%. The activity, negative = inhibition in test [3] was -12.1%. Further, the Potency result in test [6], in test [8], in test [9], in [10], in test [11] and in test [12] was “inactive” each time. In [13], the outcome was inactive.

For `COc1ccccc1CNc1cc(-c2ccccc2C)ncn1`, the results for the Potency in test [1], in test [4] and in test [5] were over 11.4 µM, over 46 µM and over 46 µM, respectively. The figures for the activity change, negative = inhibition in test [2] and in test [14] were -17.3% and -18.6%, respectively. Also, the activity, negative = inhibition in test [3] is 14.3%. For the same molecule, the Potency result in test [6], in test [8], in test [9], in [10] and in [11] was “inactive” each time. In addition, the outcome in [13] was inactive.
